In PubChem BioAssay (Tox21):
Records with an inconclusive call do not appear. Active and inactive are the calls of the source. Unless noted, calls come from the whole dose curve; as a rule, active = well fitted curve in the direction sought with a large enough effect in the repeat runs; inconclusive = weak or mixed curves; inactive = no such curve, though single readings can be large; an effect the other way counts as inactive or inconclusive.

Experiments:
[1] = qHTS assay to test for compound auto fluorescence at 535 nm (green) in HEK293 cells (AID 720680)
[2] = qHTS assay to test for compound auto fluorescence at 460 nm (blue) in HEK293 cell free culture (AID 720681)
Procedure, shortened: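 Test compounds were pinned into cell-free culture medium (DMEM with 10% FBS) and fluorescence was read directly at Ex/Em 405/460 nm. Signals were expressed as fluorescence equivalents of triamterene, with DMSO vehicle as control.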

[3] = qHTS assay to test for compound auto fluorescence at 535 nm (green) in HEK293 cell free culture (AID 720682)
Procedure, shortened: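 Each library compound, or DMSO control, is added by pintool to medium alone, comprising DMEM and 10% FBS. Emission at 535 nm following 485 nm excitation is quantified against fluorescein.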

[4] = qHTS assay to test for compound auto fluorescence at 590 nm (red) in HEK293 cell free culture (AID 720683)
Procedure, shortened: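 Tox21 10K library compounds were pinned into cell-free DMEM with 10% FBS and fluorescence was read at excitation 540 nm. Activity is expressed as Rose Bengal sodium equivalency.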

[5] = qHTS assay to test for compound auto fluorescence at 590 nm (red) in HepG2 cell free culture (AID 720684)
Procedure, shortened: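 Ex 540 / Em 590 nm read of compound in cell-free MEM (10% FBS). Rose Bengal sodium reference.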

[6] = qHTS assay to test for compound auto fluorescence at 460 nm (blue) in HepG2 cell free culture (AID 720685)
Procedure, shortened: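 Cell-free plates of MEM plus 10% FBS received 23 nL compound or DMSO vehicle; blue-channel (405/460 nm) intensity scored against triamterene as reference fluorophore.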

[7] = target: Glucocorticoid receptor (Homo sapiens) (UniProt P04150); experiment: qHTS assay to identify small molecule agonists of the glucocorticoid receptor (GR) signaling pathway (AID 720691; active = well fitted activation curve with a large enough effect in the signal ratio in the repeat runs, not every such curve was filed as active; the % refers to the signal ratio)
Glucocorticoid receptor (Homo sapiens), sequence (P04150 whole entry, looked up): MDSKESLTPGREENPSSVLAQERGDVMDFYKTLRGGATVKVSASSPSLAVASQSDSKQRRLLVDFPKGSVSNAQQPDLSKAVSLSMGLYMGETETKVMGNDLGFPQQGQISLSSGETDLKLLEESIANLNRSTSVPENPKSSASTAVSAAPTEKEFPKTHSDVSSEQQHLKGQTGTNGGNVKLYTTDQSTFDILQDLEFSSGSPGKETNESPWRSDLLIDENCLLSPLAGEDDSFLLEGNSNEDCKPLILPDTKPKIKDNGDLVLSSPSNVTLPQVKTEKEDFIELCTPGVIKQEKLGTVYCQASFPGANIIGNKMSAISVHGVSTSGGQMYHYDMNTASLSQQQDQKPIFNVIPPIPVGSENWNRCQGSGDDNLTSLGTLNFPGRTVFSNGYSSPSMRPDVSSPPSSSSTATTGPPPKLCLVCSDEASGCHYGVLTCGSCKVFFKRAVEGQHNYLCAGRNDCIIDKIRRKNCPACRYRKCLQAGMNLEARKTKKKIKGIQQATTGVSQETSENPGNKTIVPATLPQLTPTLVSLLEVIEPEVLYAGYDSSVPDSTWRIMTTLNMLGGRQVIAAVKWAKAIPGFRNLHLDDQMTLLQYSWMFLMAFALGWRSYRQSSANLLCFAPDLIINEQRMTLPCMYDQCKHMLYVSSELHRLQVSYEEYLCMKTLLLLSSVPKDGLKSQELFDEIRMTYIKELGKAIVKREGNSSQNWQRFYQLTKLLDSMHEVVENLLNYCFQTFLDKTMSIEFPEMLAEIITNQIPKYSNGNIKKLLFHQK
Procedure, shortened: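 Measures GR pathway activation through a GRE-beta-lactamase reporter stably integrated in HeLa cells, with 18 h compound treatment at 37 C and fluorescence detection using a FRET substrate.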

[8] = qHTS assay to identify small molecule antagonists of the glucocorticoid receptor (GR) signaling pathway - cell viability counter screen (AID 720693); note: nearly all actives have a fitted effect of over 55% in size
[9] = qHTS assay for identifying genotoxic compounds that show differential cytotoxicity against isogenic chicken DT40 cell lines with known DNA damage response pathways - wild type cell line (AID 743012); note: nearly all actives have a fitted effect of over 60% in size; note: potency is the fitted concentration of half-maximal effect
Procedure, shortened: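 Endpoint: CellTiter-Glo luminescence, 30 min RT. Cells: wild type DT40, 300/well. Exposure: compounds in DMSO, 40 h, 37 C/5% CO2, after ~0.5 h pre-incubation.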

[10] = qHTS assay for identifying genotoxic compounds that show differential cytotoxicity against isogenic chicken DT40 cell lines with known DNA damage response pathways - Rad54/Ku70 mutant cell line (AID 743015); note: nearly all actives have a fitted effect of over 60% in size; note: potency is the fitted concentration of half-maximal effect
[11] = qHTS assay to identify small molecule antagonists of the androgen receptor (AR) signaling pathway - cell viability counter screen (AID 743033; note: nearly all actives have a fitted effect of over 45% in size)
[12] = target: Androgen receptor (Homo sapiens) (UniProt P10275); experiment: qHTS assay to identify small molecule antagonists of the androgen receptor (AR) signaling pathway (AID 743035; active = well fitted inhibition curve with a large enough effect in the signal ratio in the repeat runs, not every such curve was filed as active; the % refers to the signal ratio)
Androgen receptor (Homo sapiens), sequence (P10275 whole entry, looked up): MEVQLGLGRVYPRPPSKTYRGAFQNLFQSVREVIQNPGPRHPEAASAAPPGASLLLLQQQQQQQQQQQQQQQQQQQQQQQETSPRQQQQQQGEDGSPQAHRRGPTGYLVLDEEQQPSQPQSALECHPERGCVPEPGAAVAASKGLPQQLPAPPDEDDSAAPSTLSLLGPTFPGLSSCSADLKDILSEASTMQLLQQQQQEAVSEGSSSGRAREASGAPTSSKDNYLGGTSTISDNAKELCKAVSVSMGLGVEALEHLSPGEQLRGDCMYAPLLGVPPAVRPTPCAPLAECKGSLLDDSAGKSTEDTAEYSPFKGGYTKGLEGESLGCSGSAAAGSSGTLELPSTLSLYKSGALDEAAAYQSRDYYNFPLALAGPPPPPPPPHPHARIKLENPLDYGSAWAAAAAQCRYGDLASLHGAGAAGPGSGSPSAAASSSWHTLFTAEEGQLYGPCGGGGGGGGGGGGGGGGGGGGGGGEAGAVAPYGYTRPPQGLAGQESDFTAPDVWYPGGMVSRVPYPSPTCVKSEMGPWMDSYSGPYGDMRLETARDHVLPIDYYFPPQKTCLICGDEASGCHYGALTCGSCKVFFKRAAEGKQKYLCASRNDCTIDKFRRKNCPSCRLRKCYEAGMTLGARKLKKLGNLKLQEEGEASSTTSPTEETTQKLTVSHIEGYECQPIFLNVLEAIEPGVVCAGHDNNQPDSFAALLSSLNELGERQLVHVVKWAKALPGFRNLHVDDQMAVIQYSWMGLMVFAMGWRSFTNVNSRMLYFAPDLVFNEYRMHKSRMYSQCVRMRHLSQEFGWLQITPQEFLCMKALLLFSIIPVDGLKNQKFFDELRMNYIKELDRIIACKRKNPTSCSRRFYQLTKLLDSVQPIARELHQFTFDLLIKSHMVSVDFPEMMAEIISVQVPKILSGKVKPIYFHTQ
Procedure, shortened: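 R1881 agonist challenge of a HEK293 UAS-beta-lactamase AR reporter line in the presence of compound (16 h, 37C); signal taken as FRET fluorescence after 2 h with LiveBLAzer B/G substrate at room temperature.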

[13] = target: Androgen receptor (Homo sapiens) (UniProt P10275); experiment: qHTS assay to identify small molecule agonists of the androgen receptor (AR) signaling pathway (AID 743036; active = well fitted activation curve with a large enough effect in the signal ratio in the repeat runs, with a control signal flat, not every such curve was filed as active; the % refers to the signal ratio)
Procedure, shortened: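 Following a 4 h settling period, AR-UAS-bla HEK293 cells were dosed with compounds for 16 h at 37C. A 2 h room-temperature incubation with LiveBLAzer B/G FRET substrate preceded the fluorescence measurement.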

[14] = target: Androgen receptor (Homo sapiens) (UniProt P10275); experiment: qHTS assay to identify small molecule agonists of the androgen receptor (AR) signaling pathway using the MDA cell line (AID 743040; note: nearly all actives have a fitted effect of over 20% in size)
Procedure, shortened: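 Cell-based luciferase reporter: MDA-kb2, MMTV promoter (AR + GR response elements). 16 h compound exposure at 37C; ONE-Glo, 30 min RT, luminescence.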

[15] = qHTS assay to identify small molecule antagonists of the androgen receptor (AR) signaling pathway using the MDA cell line - cell viability counter screen (AID 743041; note: nearly all actives have a fitted effect of over 45% in size)
Procedure, shortened: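 In this qHTS counter assay, fluorescence intensity after CellTiter-Fluor addition indicated viability of MDA-kb2 AR-luc cells given compounds and R1881 for 16 h at 37C.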

[16] = target: Androgen receptor (Homo sapiens) (UniProt P10275); experiment: qHTS assay to identify small molecule antagonists of the androgen receptor (AR) signaling pathway using the MDA cell line (AID 743042; note: nearly all actives have a fitted effect of over 55% in size)
Procedure, shortened: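 MDA-kb2 cells (human breast carcinoma, stably carrying an MMTV-luciferase reporter responsive to AR and GR) were plated at 3,000 cells/well and preincubated 5 hr at 37C, then given compound plus R1881 agonist for 16 h. ONE-Glo luminescence was read.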

[17] = qHTS assay to test for compound auto fluorescence at 535 nm (green) in HepG2 cell free culture (AID 720686)
[18] = qHTS assay to test for compound auto fluorescence at 460 nm (blue) in HepG2 cells (AID 720687)
Procedure, shortened: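 Cells (2,000/well in MEM with 10% FBS) attached overnight at 37 C, then were exposed to compound or DMSO for 1 hr at 37 C, 5% CO2. Fluorescence read at Ex/Em 405/460 nm, expressed as triamterene-equivalent signal.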

[19] = target: Glucocorticoid receptor (Homo sapiens) (UniProt P04150); experiment: qHTS assay to identify small molecule antagonists of the glucocorticoid receptor (GR) signaling pathway (AID 720692; active = well fitted inhibition curve with a large enough effect in the signal ratio in the repeat runs, not every such curve was filed as active; the % refers to the signal ratio)
Procedure, shortened: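 Tox21 10K library screened in concentration-response for blockade of dexamethasone (5 nM final)-induced GRE-bla reporter activity in HeLa cells; 18 h treatment, fluorescence read.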

[20] = qHTS assay for identifying genotoxic compounds that show differential cytotoxicity against isogenic chicken DT40 cell lines with known DNA damage response pathways - Rev3 mutant cell line (AID 743014); note: nearly all actives have a fitted effect of over 55% in size; note: potency is the fitted concentration of half-maximal effect
% is set by controls: 0 for no effect and ±100 for the full control effect.

Cc1cc(NC(=O)C(=O)O)cc(C)c1Oc1ccc(O)c2c1CCC2
inactive: outcome [1] | Potency [2] | outcome [3] | outcome [4] | outcome [5] | Potency [6] | Potency [7] | Potency [8] | Potency [9] | Potency [10] | Potency [11] | Potency [12] | outcome [13] | Potency [14] | Potency [15] | Potency [16]

CCN(CC)CCc1nc(-c2ccccc2)no1
inactive: fluorescence, % of fluorescein [1] -0.143% [at 18.6 µM] | fluorescence, % of fluorescent control [2] -0.0186% [at 18.6 µM] | activity change [3] 0.0186% [at 18.6 µM] | fluorescence, % of fluorescent control [4] -0.0001% [at 18.6 µM] | fluorescence, % of Rose Bengal [5] 0.0837% [at 18.6 µM] | fluorescence, % of fluorescein control [17] -0.0688% [at 18.6 µM] | fluorescence, % of fluorescent control [18] -0.0362% [at 18.6 µM] | Potency [7] | Potency [19] | Potency [9] | Potency [10] | Potency [11] | Potency [15]

O=C(c1ccccc1)c1ccc2n1CCC2C(=O)O (stereo unspecified)
inactive: outcome [1] | Potency [2] | outcome [3] | outcome [4] | outcome [5] | Potency [6] | outcome [17] | Potency [8] | Potency [9] | Potency [10] | Potency [11] | Potency [15]

COC(=O)C(C)=O
inactive: outcome [1] | Potency [2] | outcome [3] | outcome [4] | outcome [5] | Potency [6] | outcome [17] | Potency [19] | Potency [8] | Potency [9] | Potency [20] | Potency [10] | Potency [11] | Potency [15]

O=S1(=O)c2cccc3cccc(c23)N1CCCN1CCN(c2ccc(F)cc2)CC1
inactive: outcome [1] | Potency [2] | outcome [3] | outcome [4] | outcome [5] | Potency [6] | Potency [18] | Potency [19] | Potency [8] | Potency [11]
active: Potency [9] 18.8 µM | Potency [10] 23.7 µM

CC/C(=C\C(=N/O)C(N)=O)C(C)[N+](=O)[O-] (stereo unspecified)
inactive: outcome [1] | Potency [2] | outcome [3] | outcome [4] | outcome [5] | Potency [6] | Potency [18] | Potency [7] | Potency [8] | Potency [11] | Potency [15]
active: Potency [9] 30.6 µM | Potency [20] 24.3 µM | Potency [10] 30.6 µM

CCCC(C)C
inactive: outcome [1] | Potency [2] | outcome [3] | outcome [4] | outcome [5] | Potency [6] | Potency [18] | Potency [7] | Potency [19] | Potency [8] | Potency [9] | Potency [20] | Potency [10] | Potency [11] | Potency [15]

C=C(C)C(=O)OCCOc1ccccc1
inactive: outcome [1] | Potency [2] | outcome [3] | outcome [4] | outcome [5] | outcome [17] | Potency [18] | Potency [7] | Potency [8] | Potency [11] | outcome [13] | Potency [14] | Potency [15] | Potency [16]

CC[C@H](C)[C@@H](C(=O)O)n1sc2ccccc2c1=O
inactive: outcome [1] | Potency [2] | outcome [3] | outcome [4] | outcome [5] | Potency [6] | Potency [18] | Potency [7] | Potency [19] | Potency [9] | Potency [11] | Potency [15]

CC(C(=O)O)c1ccc(C(=O)c2ccccc2)s1 (stereo unspecified)
inactive: fluorescence, % of fluorescein [1] 0.0614% [at 18.6 µM] | fluorescence, % of fluorescent control [2] -0.0527% [at 18.6 µM] | activity change [3] -0.0099% [at 18.6 µM] | fluorescence, % of fluorescent control [4] -0.0875% [at 18.6 µM] | fluorescence, % of Rose Bengal [5] 0.261% [at 18.6 µM] | fluorescence, % of fluorescent control [6] -0.006% [at 18.6 µM] | fluorescence, % of fluorescent control [18] 0.0098% [at 18.6 µM] | Potency [9] | Potency [20] | Potency [10] | Potency [12] | Potency [14] | Potency [15] | Potency [16]

Cl/C(=C\n1cncn1)c1ccc(Cl)cc1Cl
inactive: outcome [1] | Potency [2] | outcome [3] | outcome [4] | outcome [5] | outcome [17] | Potency [18] | Potency [8] | Potency [9] | Potency [20] | Potency [10] | Potency [11]

CCCCOC(=O)c1ccccc1C(=O)OCC(CC)CCCC (stereo unspecified)
inactive: outcome [1] | Potency [2] | outcome [3] | outcome [4] | outcome [5] | Potency [6] | Potency [18] | Potency [7] | Potency [8] | Potency [9] | Potency [10] | Potency [11] | Potency [15]
